Drawing on PubChem BioAssay AID1745850 (National Center for Advancing Translational Sciences (NCATS), 2022), this text covers Potency for 27 compounds.

The whole screen tested about 2,100 compounds, of which about 260 (12%) were called active. Another 58% or so got no clear call; they are omitted. Calls come from the whole dose curve; as a rule, active = well fitted cell-killing curve with a large enough effect; inconclusive = small, poorly fitted or top-dose-only effect, or effect the other way; inactive = flat fitted curve, though single readings scatter. This is one part of the list. Where a call stands in place of a potency, no number is given.
Potency is the fitted concentration of half-maximal effect.

This test is described as follows: Viability Counterscreen for Confirmatory qHTS for Inhibitors of ATXN expression. Note: nearly all actives have a fitted effect of over 50% in size. The settings on record: HEK-293 ATXN2-luc cells viability, CellTiter-Fluor, 24 h. From the text:
PI: Daniel Scoles Ph.D. University of Utah School of Medicine, Salt Lake City, Utah MLPCN Grant: NS073009 Spinocerebellar ataxia type 2 (SCA2) is a multisystem neurodegenerative disease caused by a dominantly acting mutation leading to expansion of a polyQ domain in the ataxin-2 protein (ATXN2). SCA2 patients develop progressive ataxia and later lose function in other neuronal systems. Prominent parkinsonian signs develop in some patients. Like many neurodegenerative disorders, no symptomatic or disease-modifying treatments are known. The primary objective of the proposed research is to identify compounds inhibiting ATXN2 expression and to test them for efficacy in SCA2 mouse models. We have developed a cell-based assay paired with an in vivo mouse model using identical luciferase expression constructs. This approach takes advantage of an ATXN2-luciferase transgene, with the luciferase gene flanked by the upstream and downstream portions of the ATXN2 gene. Here we describe a 5-7 dose quantitative high thoroughput screen (qHTS) for compounds lowering ATXN2 expression. We screened the NIH Molecular Libraries Small Molecule Repository (MLSMR) and NCGC's mechanistically annotated (MIPE) and drug repurposing (NPC) collections of compounds for lowering expression of an ATXN2-luciferase reporter in HEK-293 cells. The assay is a multiplexed cell viability assay to ensure target reduction in the absence of cytotoxicity. Secondary qHTS assays included a CMV-luciferase reporter expressed in HEK-293 cells as well as a biochemical assay using recombinant luciferase to detect inhibitors of the reporter enzyme. Compounds that inhibit ATXN2 expression but is not cytotoxic were selected for confirmatory and secondary screens.
PROTOCOL TABLE (as described by Inglese J, Shamu CE and Guy RK. 2007) SEQUENCE No. (e.g., 1, 2, 3, etc.); […] (e.g., Cells, Incubation, Reagent, etc.); VALUE; DESCRIPTION. 1; Cells; 4 uL; white, solid bottom, 1536-well Greiner assay plate. 2; Incubation; 2 hr; 37 degree C in 5% humidified CO2. 3; Compounds; 23 nL; Kalypsis pintool (Wako USA) equipped with a 1536-well pin head. 4; Incubation; 24 hr; 37 degree C in 5% humidified CO2. 5; Reagent; 1 uL; Gly-Phe-7-Amino-4-trifluoromethylcoumarin. 6; Incubation; 30 min; 37 degree C in 5% humidified CO2. 7; Detection; Fluorescence; ViewLux plate reader (PerkinElmer). 8; Reagent; 3 uL; SteadyGlo luciferase solution (Promega). 9; Incubation; 5 min; room temperature. 10; Detection; Luminescence; ViewLux plate reader (PerkinElmer). NOTES (numbers refer to Sequence numbers above) 1. S2 cells expressing ATXN2-luciferase reporter were suspended in phenol-red free DMEM and dispensed in assay plates using a Multidrop Combi dispenser (Thermo Fisher Scientific). Wells containing medium only were plated on each plate, and values were used to normalize (100% inhibition) in the luciferase and CellTiter-Fluor assays. 2. Assay plates were incubated. Evaporation was prevented by covering assay plates with metal lids containing holes to allow gas diffusion. 3. Compounds were added in a dose response manner with the final concentrations of 57, 11.4, 2.28, 0.46, 0.091, 0.018, 0.0037 uM. Vehicle-only plates, with DMSO being pin-transferred to columns 5-48, were inserted uniformly at the beginning and the end of each library to monitor and record any shifts in assay performance. 5. 125 uM Gly-Phe-7-Amino-4-trifluoromethylcoumarin (MP Biomedicals) working concentration was used at a final concentration of 25 uM. 7. To assess cell viability; the assay plates were read using the ViewLux high-throughput CCD imager (PerkinElmer), wherein single end-point fluorescence measurement was acquired (excitation 405/10; emission 540/25 nm). 8. Detection reagent SteadyGlo Luciferase (Promega) was added to the assay plate. 10. Luminescence is then measured on the ViewLux imager equipped with a clear emission filter using a 2 sec exposure. […]
For the compound `Cc1cc(C)c(S(=O)(=O)/N=C2\C=C(Nc3ccc(C(=O)O)cc3)C(=O)c3ccccc32)c(C)c1`, the Potency is 3.16 µM (active). On to `CCN(CC)c1ccc(/C=N/NC(=O)CNC(=O)C2COc3ccccc3O2)c(O)c1` (configuration not stated), for which the Potency entry was “inactive”. Take `O=C(NC(c1ccccc1)c1ccc2ccccc2n1)C1CCN(CCOc2ccc(Cl)cc2Cl)CC1` (configuration not stated): the Potency is 25.1 µM (active). For `Cn1c(=O)c2c(nc(SCCN3CCOCC3)n2Cc2cccc3ccccc23)n(C)c1=O`, the Potency result was “inactive”.

Regarding `CC1CCCCC1NC(=O)/C(C#N)=C/C=C/c1ccccc1[N+](=O)[O-]` (configuration not stated), the Potency was 2.82 µM (active). In the case of `O=c1cc(C(F)(F)F)[nH]c2ccc(C(F)(F)F)cc12`, the Potency entry is “inactive”. On to `C/C(=N\NC(=O)CN1CCCCC1)c1ccccc1O`, for which the Potency entry is “inactive”.

For `O=C(/C=C/c1ccc(Cl)cc1)Nc1ccc(CN2CCOCC2)cc1`, the Potency entry is “inactive”. For the compound `CCn1c(C)cc(C(=O)CN2C(=O)c3ccccc3S2(=O)=O)c1C`, the Potency entry is “inactive”.

As to `O=C(CSc1nc2ncc(Br)cc2[nH]1)Nc1ccccc1-c1ccccc1`, the Potency entry is “inactive”. `O=[N+]([O-])c1ccc(O)c2ncccc12`: the Potency is 11.2 µM (active). For the compound `COc1ccc(OC)c(C(=O)/C=C/c2ccccc2C(F)(F)F)c1`, the Potency result was “inactive”. In the case of `CCOC(=O)c1ccc2ncc(C(=O)OCC)c(Nc3ccc(N4CCOCC4)cc3)c2c1`, the Potency is 3.16 µM (active). The value for `Cc1nc2ccc(NC(=O)c3cccc(S(=O)(=O)N(C)c4ccccc4)c3)cc2s1` was 3.16 µM (active); that for `NS(=O)(=O)c1ccc(N2N=C(c3ccccc3)CC2c2ccc(F)cc2)cc1` (configuration not stated) was “inactive”. As for `O=C(N/N=C\c1ccc([N+](=O)[O-])s1)c1cncc(Br)c1`, the Potency was 11.2 µM (active).

Consider `CCOC(=O)/C=C/C(=O)Nc1ccc(Oc2ccccc2)cc1`, for which the Potency entry is “inactive”. As to `NC(=O)c1cccc(Nc2nc(C(N)Cc3ccc(C(F)(F)F)cc3)cs2)n1` (configuration not stated), the Potency result was “inactive”. `O=C(Nc1cccc(C(F)(F)F)c1)Oc1ccc(Cl)c2cccnc12`: the Potency result was “inactive”.

With `NC(=O)c1c(NC(=O)c2ccc(S(=O)(=O)N3CCOCC3)cc2)sc2c1CCCCC2`, the Potency entry was “inactive”. `COc1cc(/C=C/C(=O)Nc2ccc(OC)c(S(=O)(=O)N3CCOCC3)c2)ccc1OCC#N`: the Potency entry is “inactive”. For the compound `CCCC(=O)Nc1c(C(=O)OCC)[nH]c2ccccc12`, the Potency entry is “inactive”. Consider `CC1CCN(Cc2c(C(=O)N/N=C/c3cc(Br)ccc3O)nnn2-c2nonc2N)CC1`, for which the Potency result is “inactive”.

Turning to `Cc1c(N=C2C=CC(=O)c3ccccc32)c(=O)n(-c2ccccc2)n1C`, the Potency was 28.2 µM (active).

With `Cc1ccc(C(=O)N2CCN(c3ccc(NC(=S)NC(=O)c4cccs4)cc3)CC2)cc1`, the Potency result is “inactive”. `Cc1cc(C)c2nc(NNC(=O)c3cc(-c4cccs4)nc4ccccc34)sc2c1`: the Potency result was “inactive”. With `CC1(C)COCN1S(=O)(=O)c1ccc(C(=O)Nc2nnc(-c3ccc(Cl)s3)o2)cc1`, the Potency entry was “inactive”.
